Experimental data reported in the supplement of paper PMC11732987, “Enantioselective OTUD7B fragment discovery through chemoproteomics screening and high-throughput optimisation” (Communications Chemistry, 2025).
Values without a mark were called inactive.

Legend:
Experiment in all cases: log2 ratio of Biotin-Ahx-Ub-VS probe labelling (fragment/DMSO); higher = less target engagement (more negative = stronger competition), active = hit call of the paper (q ≤ 0.05, log2 ratio ≤ -1)
Conditions in all cases: compound concentration: 200 uM; treatment time: 3 h
[1] = target: USP34 (UniProt Q70CQ2)
In short: (§1)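 HEK293T lysate in Tris/CHAPS/IGEPAL buffer with protease inhibitors (495 µg per sample) was given fragment at 200 µM or vehicle for 3 h, in triplicate. It then received Biotin-Ahx-Ub-VS at 0.5 µM final for 1 h. Labelled DUBs were NeutrAvidin-enriched, digested with LysC and trypsin, and run by diaPASEF LC-MS/MS. Values are average log2 fragment/vehicle ratios by unpaired t-test on global-median-normalised Spectronaut quantities of proteins with ≥2 unique peptides.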

[2] = target: T1, USP36 (UniProt Q9P275)
T1 sequence (whole entry): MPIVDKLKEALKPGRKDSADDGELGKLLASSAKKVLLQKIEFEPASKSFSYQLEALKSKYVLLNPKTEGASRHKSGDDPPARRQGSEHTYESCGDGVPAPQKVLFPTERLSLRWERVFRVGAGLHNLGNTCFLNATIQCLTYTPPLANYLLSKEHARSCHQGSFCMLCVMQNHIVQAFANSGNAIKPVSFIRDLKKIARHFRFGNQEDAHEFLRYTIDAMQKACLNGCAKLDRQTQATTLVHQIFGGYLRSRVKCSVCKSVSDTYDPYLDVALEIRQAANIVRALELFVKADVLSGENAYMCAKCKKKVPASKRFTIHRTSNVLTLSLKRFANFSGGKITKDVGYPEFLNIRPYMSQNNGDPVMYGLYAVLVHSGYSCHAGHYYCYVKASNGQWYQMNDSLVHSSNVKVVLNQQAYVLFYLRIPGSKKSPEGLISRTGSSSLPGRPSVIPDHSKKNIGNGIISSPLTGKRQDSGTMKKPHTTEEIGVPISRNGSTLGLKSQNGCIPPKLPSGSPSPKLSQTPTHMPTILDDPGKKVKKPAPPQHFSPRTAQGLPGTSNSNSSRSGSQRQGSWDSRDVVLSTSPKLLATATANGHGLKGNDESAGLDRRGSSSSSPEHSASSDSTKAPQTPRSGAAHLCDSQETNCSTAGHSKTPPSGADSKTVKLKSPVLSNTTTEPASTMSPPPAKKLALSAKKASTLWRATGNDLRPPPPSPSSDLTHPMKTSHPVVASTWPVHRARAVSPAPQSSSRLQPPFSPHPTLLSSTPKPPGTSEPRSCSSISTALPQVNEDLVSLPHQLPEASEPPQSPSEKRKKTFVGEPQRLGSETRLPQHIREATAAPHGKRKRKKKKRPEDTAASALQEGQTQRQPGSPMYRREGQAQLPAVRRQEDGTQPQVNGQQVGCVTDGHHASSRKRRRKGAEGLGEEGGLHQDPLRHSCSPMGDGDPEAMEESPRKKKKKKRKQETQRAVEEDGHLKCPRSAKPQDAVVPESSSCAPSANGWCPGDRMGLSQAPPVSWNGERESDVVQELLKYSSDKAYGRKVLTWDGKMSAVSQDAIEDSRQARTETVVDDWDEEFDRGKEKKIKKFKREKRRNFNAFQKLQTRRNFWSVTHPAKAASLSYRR
In short: as §1

[3] = target: T2, USP38 (UniProt Q8NB14)
T2 sequence (whole entry): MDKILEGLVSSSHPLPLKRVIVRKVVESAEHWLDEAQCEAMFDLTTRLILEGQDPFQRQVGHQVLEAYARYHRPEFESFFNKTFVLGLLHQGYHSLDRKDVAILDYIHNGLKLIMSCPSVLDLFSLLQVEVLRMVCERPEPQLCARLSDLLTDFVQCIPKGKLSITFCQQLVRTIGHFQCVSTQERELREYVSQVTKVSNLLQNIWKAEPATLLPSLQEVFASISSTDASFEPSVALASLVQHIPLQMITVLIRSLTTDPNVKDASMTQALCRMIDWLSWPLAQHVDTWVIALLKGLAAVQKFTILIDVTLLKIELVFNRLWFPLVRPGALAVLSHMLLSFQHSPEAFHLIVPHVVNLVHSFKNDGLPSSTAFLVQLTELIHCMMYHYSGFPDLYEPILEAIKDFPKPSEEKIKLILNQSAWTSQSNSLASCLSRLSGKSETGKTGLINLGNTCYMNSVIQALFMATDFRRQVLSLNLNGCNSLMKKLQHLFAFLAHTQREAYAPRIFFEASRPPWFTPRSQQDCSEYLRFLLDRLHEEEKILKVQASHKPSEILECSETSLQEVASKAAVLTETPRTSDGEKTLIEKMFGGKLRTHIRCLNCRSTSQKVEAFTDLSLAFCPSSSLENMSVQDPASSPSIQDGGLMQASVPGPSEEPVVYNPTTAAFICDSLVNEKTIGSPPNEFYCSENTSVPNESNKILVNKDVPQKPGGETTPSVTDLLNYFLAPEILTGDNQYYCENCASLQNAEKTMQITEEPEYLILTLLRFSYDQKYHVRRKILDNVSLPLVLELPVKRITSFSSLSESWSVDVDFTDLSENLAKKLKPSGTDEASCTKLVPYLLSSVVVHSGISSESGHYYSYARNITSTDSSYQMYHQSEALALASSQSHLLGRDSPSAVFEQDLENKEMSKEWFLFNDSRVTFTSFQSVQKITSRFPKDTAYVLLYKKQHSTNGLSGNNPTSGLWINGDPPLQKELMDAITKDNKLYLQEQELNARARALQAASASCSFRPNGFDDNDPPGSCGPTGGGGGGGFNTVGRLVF
In short: as §1

[4] = target: T3, USP39 (UniProt Q53GS9)
T3 sequence (whole entry): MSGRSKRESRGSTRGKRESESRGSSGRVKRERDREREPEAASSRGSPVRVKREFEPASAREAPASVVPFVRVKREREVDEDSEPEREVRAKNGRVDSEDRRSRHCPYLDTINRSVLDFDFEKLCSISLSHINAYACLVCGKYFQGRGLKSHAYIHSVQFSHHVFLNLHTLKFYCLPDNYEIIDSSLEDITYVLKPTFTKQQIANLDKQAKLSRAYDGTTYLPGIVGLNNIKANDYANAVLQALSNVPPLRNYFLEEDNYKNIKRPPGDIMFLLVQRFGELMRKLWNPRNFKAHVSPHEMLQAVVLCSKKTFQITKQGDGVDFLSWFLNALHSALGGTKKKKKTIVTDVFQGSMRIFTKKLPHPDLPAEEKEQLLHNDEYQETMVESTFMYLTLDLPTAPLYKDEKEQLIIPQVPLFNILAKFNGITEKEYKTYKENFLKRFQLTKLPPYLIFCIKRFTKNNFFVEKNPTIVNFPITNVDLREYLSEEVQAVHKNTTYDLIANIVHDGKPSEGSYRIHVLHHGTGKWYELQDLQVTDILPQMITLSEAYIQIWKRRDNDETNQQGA
In short: as §1

[5] = target: T4, USP4 (UniProt Q13107)
T4 sequence (whole entry): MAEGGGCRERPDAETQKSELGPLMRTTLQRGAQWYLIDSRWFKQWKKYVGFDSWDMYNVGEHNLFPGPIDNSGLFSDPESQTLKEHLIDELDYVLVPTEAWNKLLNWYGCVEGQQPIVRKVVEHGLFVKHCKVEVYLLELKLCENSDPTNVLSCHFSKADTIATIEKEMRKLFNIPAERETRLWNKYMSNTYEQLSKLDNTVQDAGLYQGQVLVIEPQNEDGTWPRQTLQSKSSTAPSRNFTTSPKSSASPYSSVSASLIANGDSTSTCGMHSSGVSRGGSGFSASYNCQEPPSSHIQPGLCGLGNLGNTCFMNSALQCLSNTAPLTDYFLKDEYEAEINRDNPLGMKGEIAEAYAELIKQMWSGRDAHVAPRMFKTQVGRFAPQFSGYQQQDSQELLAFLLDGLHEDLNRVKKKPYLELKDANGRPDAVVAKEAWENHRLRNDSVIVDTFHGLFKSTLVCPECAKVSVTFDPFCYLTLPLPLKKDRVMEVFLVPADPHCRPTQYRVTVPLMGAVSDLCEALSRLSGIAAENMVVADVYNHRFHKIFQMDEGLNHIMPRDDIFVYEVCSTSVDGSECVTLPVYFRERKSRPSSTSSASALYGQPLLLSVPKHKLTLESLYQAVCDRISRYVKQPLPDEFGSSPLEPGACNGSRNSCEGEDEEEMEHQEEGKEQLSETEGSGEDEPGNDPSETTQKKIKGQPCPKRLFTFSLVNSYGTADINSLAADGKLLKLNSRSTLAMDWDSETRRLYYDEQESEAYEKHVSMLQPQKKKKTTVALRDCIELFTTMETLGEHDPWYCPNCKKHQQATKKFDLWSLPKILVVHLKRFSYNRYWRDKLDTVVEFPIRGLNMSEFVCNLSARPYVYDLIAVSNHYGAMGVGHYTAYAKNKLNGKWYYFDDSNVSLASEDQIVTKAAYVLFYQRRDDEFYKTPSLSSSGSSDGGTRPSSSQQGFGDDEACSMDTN
In short: as §1

Sequence of USP34 (Q70CQ2 whole entry, the tested form may be a part): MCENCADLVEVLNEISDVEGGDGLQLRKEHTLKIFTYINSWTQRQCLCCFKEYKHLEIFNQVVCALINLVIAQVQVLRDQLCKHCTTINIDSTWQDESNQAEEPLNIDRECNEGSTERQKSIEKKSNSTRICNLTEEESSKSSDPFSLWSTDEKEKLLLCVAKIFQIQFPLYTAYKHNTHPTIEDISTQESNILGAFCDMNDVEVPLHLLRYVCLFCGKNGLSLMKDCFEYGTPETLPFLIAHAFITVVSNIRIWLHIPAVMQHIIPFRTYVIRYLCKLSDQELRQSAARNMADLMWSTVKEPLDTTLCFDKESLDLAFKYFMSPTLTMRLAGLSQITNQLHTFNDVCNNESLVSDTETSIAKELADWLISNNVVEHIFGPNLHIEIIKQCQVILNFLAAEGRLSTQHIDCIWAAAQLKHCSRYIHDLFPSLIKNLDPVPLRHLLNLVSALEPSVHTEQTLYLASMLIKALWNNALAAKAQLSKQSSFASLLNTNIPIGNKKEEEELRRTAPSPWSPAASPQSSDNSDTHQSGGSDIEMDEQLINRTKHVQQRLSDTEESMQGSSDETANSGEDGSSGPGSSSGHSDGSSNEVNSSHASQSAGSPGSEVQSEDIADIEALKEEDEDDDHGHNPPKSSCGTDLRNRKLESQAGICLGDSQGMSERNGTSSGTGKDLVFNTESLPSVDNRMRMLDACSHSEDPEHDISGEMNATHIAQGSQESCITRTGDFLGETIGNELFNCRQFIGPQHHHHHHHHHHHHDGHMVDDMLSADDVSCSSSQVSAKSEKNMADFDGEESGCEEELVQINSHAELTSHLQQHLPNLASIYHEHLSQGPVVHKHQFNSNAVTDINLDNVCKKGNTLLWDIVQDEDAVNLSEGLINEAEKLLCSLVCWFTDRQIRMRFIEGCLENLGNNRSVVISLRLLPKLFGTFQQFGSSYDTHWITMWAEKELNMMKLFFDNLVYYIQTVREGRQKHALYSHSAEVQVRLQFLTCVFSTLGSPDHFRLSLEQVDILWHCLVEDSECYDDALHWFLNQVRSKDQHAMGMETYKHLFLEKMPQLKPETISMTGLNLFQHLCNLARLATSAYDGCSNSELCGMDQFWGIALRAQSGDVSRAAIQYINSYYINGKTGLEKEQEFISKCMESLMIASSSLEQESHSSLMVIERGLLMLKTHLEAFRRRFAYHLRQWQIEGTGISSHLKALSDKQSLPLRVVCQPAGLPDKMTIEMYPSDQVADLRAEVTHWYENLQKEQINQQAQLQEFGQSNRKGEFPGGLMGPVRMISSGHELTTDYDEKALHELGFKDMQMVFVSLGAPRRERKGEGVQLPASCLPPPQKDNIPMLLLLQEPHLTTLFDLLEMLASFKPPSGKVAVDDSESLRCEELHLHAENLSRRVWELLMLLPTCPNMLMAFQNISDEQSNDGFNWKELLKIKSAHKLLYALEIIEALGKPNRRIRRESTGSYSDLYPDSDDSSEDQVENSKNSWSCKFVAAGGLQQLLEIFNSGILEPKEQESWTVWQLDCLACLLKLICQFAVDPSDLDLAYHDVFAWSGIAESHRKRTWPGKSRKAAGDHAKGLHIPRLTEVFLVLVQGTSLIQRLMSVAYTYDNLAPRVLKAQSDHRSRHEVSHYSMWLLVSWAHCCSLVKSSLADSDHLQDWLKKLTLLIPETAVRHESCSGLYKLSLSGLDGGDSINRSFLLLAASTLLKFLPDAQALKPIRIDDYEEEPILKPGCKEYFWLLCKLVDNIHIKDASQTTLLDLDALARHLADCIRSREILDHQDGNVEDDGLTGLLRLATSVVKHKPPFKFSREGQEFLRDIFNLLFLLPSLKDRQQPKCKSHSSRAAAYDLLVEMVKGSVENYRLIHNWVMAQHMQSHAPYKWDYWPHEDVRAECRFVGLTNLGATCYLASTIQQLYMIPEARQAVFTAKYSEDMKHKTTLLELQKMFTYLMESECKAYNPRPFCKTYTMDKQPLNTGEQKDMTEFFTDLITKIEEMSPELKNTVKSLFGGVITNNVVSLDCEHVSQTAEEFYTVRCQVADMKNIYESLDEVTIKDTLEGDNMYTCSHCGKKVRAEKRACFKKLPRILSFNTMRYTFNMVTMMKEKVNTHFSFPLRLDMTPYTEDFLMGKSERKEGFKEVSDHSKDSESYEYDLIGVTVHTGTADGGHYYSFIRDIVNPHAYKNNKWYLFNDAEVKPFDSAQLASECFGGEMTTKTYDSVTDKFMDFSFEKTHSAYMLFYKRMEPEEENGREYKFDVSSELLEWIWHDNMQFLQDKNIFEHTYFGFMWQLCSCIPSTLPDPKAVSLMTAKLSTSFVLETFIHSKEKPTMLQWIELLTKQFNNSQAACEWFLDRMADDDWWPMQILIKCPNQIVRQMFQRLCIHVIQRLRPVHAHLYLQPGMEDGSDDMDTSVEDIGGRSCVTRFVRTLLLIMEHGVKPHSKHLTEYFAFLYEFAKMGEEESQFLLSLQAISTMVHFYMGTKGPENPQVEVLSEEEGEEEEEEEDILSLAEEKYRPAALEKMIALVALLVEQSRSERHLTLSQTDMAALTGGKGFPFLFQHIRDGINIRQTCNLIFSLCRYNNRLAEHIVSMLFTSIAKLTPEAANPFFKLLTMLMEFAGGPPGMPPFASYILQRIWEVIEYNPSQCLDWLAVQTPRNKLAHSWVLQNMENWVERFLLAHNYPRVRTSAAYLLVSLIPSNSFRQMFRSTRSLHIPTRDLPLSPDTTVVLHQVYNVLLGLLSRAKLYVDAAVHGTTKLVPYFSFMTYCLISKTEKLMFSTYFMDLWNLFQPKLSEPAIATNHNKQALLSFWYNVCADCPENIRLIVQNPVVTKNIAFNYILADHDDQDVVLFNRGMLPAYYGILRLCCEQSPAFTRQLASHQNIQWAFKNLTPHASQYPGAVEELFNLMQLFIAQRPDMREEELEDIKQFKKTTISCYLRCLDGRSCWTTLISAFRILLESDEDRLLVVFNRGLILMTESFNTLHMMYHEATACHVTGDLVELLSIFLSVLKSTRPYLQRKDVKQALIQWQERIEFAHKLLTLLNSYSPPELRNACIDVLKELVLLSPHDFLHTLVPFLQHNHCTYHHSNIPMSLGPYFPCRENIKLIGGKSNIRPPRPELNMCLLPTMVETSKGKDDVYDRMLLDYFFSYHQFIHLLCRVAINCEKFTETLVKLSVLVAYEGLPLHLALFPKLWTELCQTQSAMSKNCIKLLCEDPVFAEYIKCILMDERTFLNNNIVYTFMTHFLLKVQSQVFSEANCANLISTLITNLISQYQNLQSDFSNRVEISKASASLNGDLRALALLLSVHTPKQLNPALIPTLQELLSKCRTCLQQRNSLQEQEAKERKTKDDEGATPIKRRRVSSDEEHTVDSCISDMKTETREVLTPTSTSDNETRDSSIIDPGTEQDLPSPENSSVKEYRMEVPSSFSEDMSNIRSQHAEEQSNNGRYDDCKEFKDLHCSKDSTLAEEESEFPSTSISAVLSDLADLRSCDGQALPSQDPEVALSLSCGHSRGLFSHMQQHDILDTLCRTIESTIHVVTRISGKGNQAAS

## O=C(CCl)N1CCc2[nH]c3ccccc3c2C1
[1]
  log2 ratio of Biotin-Ahx-Ub-VS probe labelling: -0.571
[2]
  log2 ratio of Biotin-Ahx-Ub-VS probe labelling: 0.0133
[3]
  log2 ratio of Biotin-Ahx-Ub-VS probe labelling: -0.674
[4]
  log2 ratio of Biotin-Ahx-Ub-VS probe labelling: 5.6e-06
[5]
  log2 ratio of Biotin-Ahx-Ub-VS probe labelling: -1.51 (active)
